According to PubChem BioAssay AID651768 (National Center for Advancing Translational Sciences (NCATS), 2012):
About 1,700 (0.47%) of roughly 360,000 compounds were called active. Another 2% or so got no clear call; they are omitted. The sample as a whole holds a higher share of actives than the screen did. Unmarked numbers belong to inactive results. Calls follow the shape of the dose curve; as a rule, active = well fitted inhibition curve with a large enough effect; inconclusive = small, poorly fitted or top-dose-only effect; inactive = no such curve, though single readings can be large or run the other way.

Biological target: Bifunctional 3'-5' exonuclease/ATP-dependent helicase WRN (Homo sapiens) (UniProt Q14191)
Assay: qHTS for Inhibitors of WRN Helicase; also: nearly all actives have a fitted effect of over 55% in size
Conditions: WRN helicase unwinding, fluorescent forked duplex, kinetic; series mostly up to 114 µM; activity change, negative = inhibition: at the top concentration
Procedure, shortened: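 Kinetic fluorescence helicase assay: unwinding of a quenched forked DNA duplex (100 nM final) with 2 mM ATP final raises red fluorescence (525/598 nm). Compounds sat 15 min at room temperature with 20 nM WRN beforehand.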
% is scaled to controls: 0 for no effect and ±100 for the full control effect; potency is read from the fitted curve at half-maximal effect.

Chain of Bifunctional 3'-5' exonuclease/ATP-dependent helicase WRN (Homo sapiens) (Q14191 whole entry, looked up): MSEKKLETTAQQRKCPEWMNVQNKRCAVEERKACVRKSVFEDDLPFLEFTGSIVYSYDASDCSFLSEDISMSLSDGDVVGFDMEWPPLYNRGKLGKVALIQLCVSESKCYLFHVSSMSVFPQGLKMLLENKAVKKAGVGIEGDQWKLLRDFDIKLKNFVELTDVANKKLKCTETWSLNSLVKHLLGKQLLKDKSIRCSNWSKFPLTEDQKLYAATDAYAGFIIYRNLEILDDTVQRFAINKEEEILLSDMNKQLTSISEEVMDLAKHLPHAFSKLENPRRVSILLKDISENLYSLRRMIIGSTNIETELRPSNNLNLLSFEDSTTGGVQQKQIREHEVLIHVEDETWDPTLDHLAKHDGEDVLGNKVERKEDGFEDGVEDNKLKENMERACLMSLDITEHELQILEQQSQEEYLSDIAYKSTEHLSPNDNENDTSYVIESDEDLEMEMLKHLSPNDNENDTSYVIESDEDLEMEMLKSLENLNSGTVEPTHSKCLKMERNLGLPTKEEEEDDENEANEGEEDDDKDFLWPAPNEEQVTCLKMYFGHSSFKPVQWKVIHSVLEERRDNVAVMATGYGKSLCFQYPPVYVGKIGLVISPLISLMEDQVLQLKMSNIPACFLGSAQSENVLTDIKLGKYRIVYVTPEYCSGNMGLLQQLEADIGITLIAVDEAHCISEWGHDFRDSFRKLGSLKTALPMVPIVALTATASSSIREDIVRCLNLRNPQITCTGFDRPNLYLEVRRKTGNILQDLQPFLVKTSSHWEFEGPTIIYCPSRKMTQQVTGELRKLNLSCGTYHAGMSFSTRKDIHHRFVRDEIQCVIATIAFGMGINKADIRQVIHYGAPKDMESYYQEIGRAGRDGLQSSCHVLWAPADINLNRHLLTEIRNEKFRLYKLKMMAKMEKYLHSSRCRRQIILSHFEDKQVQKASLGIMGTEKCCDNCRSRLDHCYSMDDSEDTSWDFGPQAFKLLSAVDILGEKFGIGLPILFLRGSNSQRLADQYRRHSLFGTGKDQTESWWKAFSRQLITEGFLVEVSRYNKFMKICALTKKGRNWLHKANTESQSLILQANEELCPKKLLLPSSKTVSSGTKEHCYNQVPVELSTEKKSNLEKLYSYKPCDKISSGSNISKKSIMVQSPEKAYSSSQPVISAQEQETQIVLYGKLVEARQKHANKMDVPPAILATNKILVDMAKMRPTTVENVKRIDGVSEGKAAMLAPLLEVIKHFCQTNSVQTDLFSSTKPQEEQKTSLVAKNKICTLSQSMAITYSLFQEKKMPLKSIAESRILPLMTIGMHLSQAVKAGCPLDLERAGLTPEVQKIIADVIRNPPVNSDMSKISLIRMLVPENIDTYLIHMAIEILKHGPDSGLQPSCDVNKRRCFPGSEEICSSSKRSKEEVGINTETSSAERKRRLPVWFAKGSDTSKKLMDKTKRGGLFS

| Compound | activity change, negative = inhibition | Potency |
| --- | --- | --- |
| CCc1ccc2nc3sc(C(=O)Nc4nnc(CC)s4)c(N)c3cc2c1 |  | 22.4 µM (active) |
| COc1ccc(C(C[N+](=O)[O-])n2nc(C)cc2C)cc1 (configuration not stated) |  | 39.8 µM (active) |
| CCOc1ccc(OCC)c(NC(=O)CCS(=O)(=O)c2ccc(C)cc2)c1 | -5.18% |  |
| CSc1nnc(SCc2nc3sc(C(=O)O)c(C)c3c(=O)[nH]2)s1 |  | 35.5 µM (active) |
| CCCCCc1c(-c2ccc(OC)c(OC)c2)ncn1CCc1ccccc1OC | -2.28% |  |
| COc1cc(OC)cc(C2=Cc3ccccc3C(CC(=O)c3ccco3)N2c2ccc(-c3cnc(OC)nc3)cc2)c1 (configuration not stated) | -4.91% |  |
| COC(=O)[C@@]1(Cc2ccc(OC)cc2)[C@H]2c3cc(C(=O)N4CCCC4)n(Cc4ccc(OC(F)(F)F)cc4)c3C[C@H]2CN1C(=O)c1ccccc1 | -10.4% |  |
| CCc1cc(C(c2ccccc2OC)N2CCOCC2)c(NC(=O)c2ccccc2)s1 (configuration not stated) | -6.56% |  |
| CCN(CC)CC(=O)Nc1sc2c(c1C(=O)c1ccccc1C)CCC2 | -17.1% |  |
| CCOc1ccc(CCN2C(=O)C(=O)N([C@@H](CC(C)C)CN3CCC[C@H]3CN3C(=O)C(=O)NC[C@@H]3Cc3ccccc3)C[C@@H]2CC(C)C)cc1 | -0.85% |  |
| COc1c(Br)cc2c(C)c(C(=O)N3CCOCC3)oc2c1Br | -1.91% |  |
| Cc1cc(C)c(S(=O)(=O)N2C=CC(C(F)(F)F)=NCC2)c(C)c1 | 0.503% |  |
| Cc1nnc(-c2ccc(Oc3ccc(C)c(C)c3)c([N+](=O)[O-])c2)o1 | 6.78% |  |
| COc1cc(O)c2c(=O)c3c(O)c(O)ccc3oc2c1OC | 2.49% |  |
| CC1CN(/C=C/C(=O)C(F)(F)F)CC(C)O1 (configuration not stated) | -7.09% |  |
| CC(=O)CSc1nc(CCc2ccccc2)c(C#N)c(=O)[nH]1 | -3.59% [at 57.1 µM] |  |
| CCCCN(C(=O)C(CCSC)N1C(=O)c2ccccc2C1=O)c1c(N)n(CCC)c(=O)[nH]c1=O (configuration not stated) | 5.06% |  |
| O=C(CSC1=Nc2ccccc2C2=NC(c3ccccc3)C(=O)N12)NCC1CCCO1 (configuration not stated) | -2.26% |  |
| COc1c(O)cc2oc(-c3ccc(O)c(O)c3)cc(=O)c2c1O |  | 25.1 µM (active) |
| CCC1(c2ccccc2)NC(=O)N(CC(=O)Nc2ccccc2C(=O)NC2CCCC2)C1=O (configuration not stated) | -7.05% |  |
| O=C(CN1CCN(c2ccccc2F)CC1)c1ccc2c(c1)OCO2 | -4.89% |  |
| COc1ccc(NC(=O)c2cc(-c3cc(OC)c(OC)c(OC)c3)nc3ccccc23)c(OC)c1 | 1.58% |  |
| Cc1cccc(C)c1NC(=O)C(c1cccc2ccccc12)n1c(=O)c(-c2ccco2)nc2ccccc21 (configuration not stated) | -2.69% |  |
| CCCCN(CC)CCNC(=O)c1[nH]c(C)c(C(C)=O)c1C | -4.24% |  |

| Compound | activity change, negative = inhibition | Potency |
| --- | --- | --- |
| C=CCN(N=Nc1cccc([N+](=O)[O-])c1)c1cccc([N+](=O)[O-])c1 | -5.96% |  |
| CCCC(NCC(=O)Nc1ccccc1C(=O)NC1CC1)c1ccccc1 (configuration not stated) | 0.331% |  |
| O=C(Cn1nnc2ccccc2c1=O)NCc1ccc(Cl)cc1 | 7.75% |  |
| CCc1ccc(N(CC(=O)NCc2cccnc2)S(=O)(=O)c2ccccc2)cc1 | 12.3% |  |
| O=S(=O)(Nc1ccc(OC(F)(F)F)cc1)c1cccc2nonc12 | -10.1% |  |
| O=C(CCCCCn1c(=S)[nH]c2ccsc2c1=O)NC1CCCCC1 | 1.73% |  |
| Cc1cccc(CN2CCN(C3CN(Cc4cn(Cc5cc(C)cc(C)c5)nn4)S(=O)(=O)C3)CC2)c1 (configuration not stated) | -9.29% |  |
| O=C(/C=C/c1cccs1)NCc1cccnc1 | 1.39% |  |
| O=c1[nH]c2ccccc2n2c(-c3ccccc3)nnc12 |  | 20 µM (active) |
| CCN(C(=O)COC(=O)/C=C/c1nc2ccccc2s1)C1CCS(=O)(=O)C1 (configuration not stated) | -4.22% |  |
| N#Cc1c(N2CCCCC2)nc(N)c2c(N)nc(SCC(=O)O)cc12 |  | 50.1 µM (active) |
| CC(C)c1ccc(NC(=O)CCN2C(=O)c3ccc([N+](=O)[O-])cc3C2=O)cc1 | 12.3% |  |
| O=C1Nc2ccccc2NC(c2ccc3c(c2)OCO3)=C1N(Cc1ccc(F)cc1)C(=O)c1ccco1 | -3.23% |  |
| CSc1c(SCc2ccccc2)cnn(Cc2ccccc2)c1=O | -22.2% [at 57.1 µM] |  |
| Cc1c(NC(=O)COC(=O)/C=C/c2cccc(F)c2)c(=O)n(-c2ccccc2)n1C | 1.25% |  |
| COc1ccc2c(c1)C(=C(C#N)C#N)C(=O)N2CCc1ccccc1 |  | 50.1 µM (active) |
| CCOP1(=O)C=C(C(C)(C)C)OC1c1ccc(F)cc1 (configuration not stated) | 2.89% |  |
| O=S(=O)(NC1CC1)c1ccc(Cl)cc1 | -0.583% |  |
| CC1=C/C(=N\OS(=O)(=O)c2ccccc2)C=CC1=O |  | 31.6 µM (active) |
| N#Cc1ccc(-c2nc3c(Cl)cc(C(F)(F)F)cn3c2Cc2ccccc2C(F)(F)F)cc1 | 0.352% |  |
| O=C(c1cccnc1)N(c1cc2sc(=O)oc2c2ccccc12)S(=O)(=O)c1ccccc1 |  | 20 µM (active) |
| c1ccc(Cc2c(-c3ccco3)nc3c4ccccc4ccn23)cc1 | -14.6% |  |
| CC(=O)Nc1nc(N(C)C)nc(N(C)C)n1 | -1.07% |  |
